In the OligoGym collection:
Also: reference of the scale not given here.

The sequences below were run against EPHX1 (assay: pooled miR-30 sensor sort-seq; sequence = guide strand). Conditions: shRNA.
In the case of TCTCCTTGTAGAAGCGCTGGGA, the sensor-assay potency score (higher = more potent) is reported as -0.317.
In the case of TTCAATCTTAGTCTTGAAGTGA, the sensor-assay potency score (higher = more potent) is reported as -0.0669.
TGGATCTCCTCATCTGACGTTT showed a sensor-assay potency score (higher = more potent) of -0.892.
Work on AACTTCTCTAGAATATAGGCAG yielded a sensor-assay potency score (higher = more potent) of -0.342.
In the case of TCGTCCAGGGAGAACTTCCTTT, the sensor-assay potency score (higher = more potent) is reported as -1.04.
With TTGTAAAAGATCCTGGCGGTGG the sensor-assay potency score (higher = more potent) was -0.0602.
With TTGGAGTTGAAGCCATAGTGGA the sensor-assay potency score (higher = more potent) was -0.99.
Work on TCAATCTTAGTCTTGAAGTGAG yielded a sensor-assay potency score (higher = more potent) of -0.441.
ATCAGCTTGTAAAAGATCCTGG showed a sensor-assay potency score (higher = more potent) of -0.191.
With TTGTCCCGGGAGATGAACCAGT the sensor-assay potency score (higher = more potent) was -1.24.
With TACTTGAACCTCACCCACTTTT the sensor-assay potency score (higher = more potent) was -0.563.
For TTCAAAAACGTGCTCATCGCTC, the sensor-assay potency score (higher = more potent) was -0.238.
TCATCTGACGTTTCCACCTTGA gave a sensor-assay potency score (higher = more potent) of -0.126.
TTGGTCAGCAGGTCGTCCAGGG gave a sensor-assay potency score (higher = more potent) of -0.558.
In the case of TAGGAATAGGAGATGAGCTTTG, the sensor-assay potency score (higher = more potent) is reported as -0.367.
TCTTAGTCTTGAAGTGAGGGTA gave a sensor-assay potency score (higher = more potent) of 0.435.
TTGTCCAGTAGAGCATGACGTT showed a sensor-assay potency score (higher = more potent) of -1.4.
For TTCTCCTTGTAGAAGCGCTGGG, the sensor-assay potency score (higher = more potent) was -0.596.
For TCATGCTTCTGGGTCATCCAGC, the sensor-assay potency score (higher = more potent) was -0.602.
Sequence TAAAACTCGTAGAAAGAGCCGG has a sensor-assay potency score (higher = more potent) of -0.339.
AAAGTTTCCTCTTTGTCCCGGG was tested, and the sensor-assay potency score (higher = more potent) was 0.0687.

Each sequence was assayed against EPHX2 in the same assay as above. Conditions: shRNA.
TTTGATACTCTCCAAAGGGGAC showed a sensor-assay potency score (higher = more potent) of -0.915.
In the case of TATTCTTCTATTTCGGGAGGAG, the sensor-assay potency score (higher = more potent) is reported as 0.331.
With TTCTTTTATGGAGAAATTCTTG the sensor-assay potency score (higher = more potent) was -0.837.
TTGGATTGCAAGAGGTCGGCAG showed a sensor-assay potency score (higher = more potent) of -0.532.
For TTTATGGAGAAATTCTTGGGGA, the sensor-assay potency score (higher = more potent) was 0.378.
In the case of TTAGAGGACCTCTGAAACCAGA, the sensor-assay potency score (higher = more potent) is reported as -0.75.
Sequence TGCAATATTCTTCTATTTCGGG has a sensor-assay potency score (higher = more potent) of -0.612.
For TCCAAGAATACCAACTCTCGGG, the sensor-assay potency score (higher = more potent) was -1.01.
Sequence TATCAGGAAGTCAAAGTGCATC has a sensor-assay potency score (higher = more potent) of -1.33.
TTCCATGCAATATTCTTCTATT showed a sensor-assay potency score (higher = more potent) of -0.473.
With TCTCTCAGCACGGTCGTCCAGC the sensor-assay potency score (higher = more potent) was -0.771.
TTCTTGGAAGTAGAGCTGGTAA gave a sensor-assay potency score (higher = more potent) of -0.749.
Work on TCGCTTGCTCTGAAGAGGCTTT yielded a sensor-assay potency score (higher = more potent) of -0.734.
Sequence TAGAACTGGATTTCCTCCTCAG has a sensor-assay potency score (higher = more potent) of 0.253.
Sequence TCTCCTTACATAACACTTCCAT has a sensor-assay potency score (higher = more potent) of -0.551.
TGGTTCTTGGAAGTAGAGCTGG gave a sensor-assay potency score (higher = more potent) of -0.725.
Sequence TTTCTGGCTGAAATCGCCTTGT has a sensor-assay potency score (higher = more potent) of -0.617.
In the case of TTTCTGGAAAGCATCATTCAGA, the sensor-assay potency score (higher = more potent) is reported as -0.533.
TAGTGAATCCTTTCTTCCTGAG was tested, and the sensor-assay potency score (higher = more potent) was -0.285.
